# Test results as given in PubChem BioAssay AID485297 (National Center for Advancing Translational Sciences (NCATS), 2010).
# Out of some 320,000 compounds screened, about 9,100 (2.8%) were called active. Inconclusive results (about 3%) are left out. The call rests on the fitted dose curve; in most records, active means well fitted activation curve with a large enough effect; inconclusive means small, poorly fitted or top-dose-only effect; inactive means no such curve, though single readings can be large or run the other way. The entries come from a sample that favours actives as a whole. A call without a number means that no potency is given here.
# Assay: qHTS Assay for Rab9 Promoter Activators; further: nearly all actives have a fitted effect of over 60% in size
# Conditions: Huh7 Rab9 promoter-luciferase reporter, luminescence, 24 h; series mostly up to 9.22 µM
# In short: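 Huh7 cells stably carrying a Rab9 promoter-luciferase reporter, 1500 cells per well in OP-MEM I with 10% FBS, treated with compound 24 hours at 37C. Luciferase activity read by luminescence after 10 minutes with Amplite reagent.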
# Potency means the concentration at half of the fitted maximal effect.
row,Compound,Potency
1,COc1cc(CC(=O)NCc2cccs2)cc(OC)c1OC,inactive
2,CCOC(=O)c1cc2ccccc2n1CC(=O)c1ccccc1,inactive
3,COc1cc(SC)ccc1C(=O)Nc1cc(C)ccn1,3.55 µM (active)
4,Cc1cc(C)cc(OCC(=O)OCC(=O)NC2CCCC2)c1,inactive
5,Nc1nonc1-c1noc(-c2ccc(Br)o2)n1,inactive
6,Cc1sc2ncnc(SCC(=O)Nc3ccc(CN4CCCC4)cc3)c2c1C,inactive
7,CC(C)(C)n1ncc2c(=O)n(Cc3c(Cl)cccc3Br)cnc21,inactive
8,COc1ccccc1-c1oc2ccccc2c1C#CCCCCO,inactive
9,COc1ccc(CNC(=O)CN2C(=O)NC3(CCCc4sccc43)C2=O)cc1 (stereo not drawn),inactive
10,Clc1cccc(N=C2NN=C(c3ccc4c(c3)OCCO4)CS2)c1,3.55 µM (active)
11,CCCc1ccc(-c2csc(NC(=O)Cc3cccs3)n2)cc1,inactive
12,COc1ccc(OCCCC(=O)Nc2cccc(S(=O)(=O)N3CCCCCC3)c2)cc1,inactive
13,Cc1ccc(NC(=O)c2cccs2)cc1S(=O)(=O)N(C)C,inactive
14,O=C(Nc1ccccc1N1CCOCC1)c1csc2c1CCCC2,inactive
15,CC1CC2C3CCC4=CC(=O)C=C[C@]4(C)[C@@]3(F)[C@@H](O)C[C@]2(C)[C@@]1(O)C(=O)CO (stereo partly drawn),inactive
16,Cc1cccc(NC(=O)c2ccc3ccccc3n2)n1,3.16 µM (active)
17,O=C(CCNC(=O)c1ccccc1Cl)NCc1ccco1,inactive
18,Cc1ccc(CNC(=O)CC(NC(=O)c2ccccc2)c2ccccc2)cc1 (stereo not drawn),inactive
19,O=C(CN1CCN(c2ccccc2F)CC1)c1ccc2c(c1)OCO2,inactive
20,O=C(COC(=O)c1ccc2ncsc2c1)Nc1ccc(Cl)cc1,inactive
21,Nc1c(C(=O)Nc2ccc3c(c2)OCCO3)nnn1Cc1ccccc1,1.26 µM (active)
22,O=C(NCC1(N2CCCCC2)CCCCC1)c1ccc(NS(=O)(=O)c2ccc(F)cc2)cc1,inactive
23,COc1ccc(N2CCN(C(=O)c3ccc4c(Cl)c5c(nc4c3)CCCC5)CC2)cc1,inactive
24,Cc1ccc(N/C=C/C(=O)c2ccccc2)cc1C,0.562 µM (active)

row,Compound,Potency
1,Cc1ccc(NC(=O)CN(C)CC(=O)Nc2cccc(F)c2)cc1[N+](=O)[O-],inactive
2,CNS(=O)(=O)c1cccc(C(=O)OCCCC(=O)c2ccccc2)c1,inactive
3,O=C(CNC(=O)c1cc2c(s1)CCC2)Nc1ccccc1Br,inactive
4,NC(=O)C1CCN(C(=O)c2ccc(F)c(S(=O)(=O)N3CCOCC3)c2)CC1,inactive
5,CC(OC(=O)c1cc2ccccc2o1)C(=O)Nc1ccc(N2CCOCC2)cc1 (stereo not drawn),inactive
6,O=C(Nc1ccon1)c1nc[nH]c1C(=O)NCc1ccccc1,inactive
7,COc1ccccc1C(=O)NCC(=O)OCC(=O)Nc1nnc(-c2ccccc2)o1,inactive
8,COc1ccc(S(=O)(=O)Nc2cc(C)on2)cc1NC(C)=O,inactive
9,O=C(Nc1cc(-c2nc3ncccc3o2)ccc1Cl)c1ccco1,inactive
10,COc1ccc(NS(=O)(=O)c2cc(NC(=O)COc3ccccc3F)ccc2OC)cc1,inactive
11,CCCCN(C(=O)c1ccc(S(=O)(=O)N2CCOCC2)cc1)C1CCS(=O)(=O)C1 (stereo not drawn),inactive
12,COC(=O)CSc1nnc(-c2cccnc2)o1,inactive
13,O=C(CNC(=O)OCc1ccccc1)NC1CCCCNC1=O (stereo not drawn),inactive
14,CCOC(=O)c1sc(NC(=O)COc2ncnc3ccccc23)c(C(=O)OCC)c1C,inactive
15,CC(C)c1ccc(NC(=O)COC(=O)c2ccc(CN3CCCC3=O)cc2)cc1,inactive
16,CN(C(=O)CC1C(=O)NCCN1Cc1ccc2ccccc2c1)C1CCOCC1 (stereo not drawn),inactive
17,O=C(c1cnn2ccccc12)N1CCc2ccccc21,1.78 µM (active)
18,CC(=O)Nc1ccccc1C(=O)C(=O)Nc1ccc(F)cc1,2.51 µM (active)
19,O=c1c(-c2ccccc2)coc2c(CN3CCOCC3)c(O)ccc12,inactive
20,Cc1nn(C)c(Cl)c1CN1CCC(n2nccc2NC(=O)C2CCCC2)CC1,inactive
21,COC(=O)C1CCN(CC(N)=O)CC1,inactive
22,O=C(c1cnn(-c2ccc(Cl)cc2)c1)c1ccccc1O,3.55 µM (active)
23,Cc1nonc1NC(=O)CSc1nc2ccccc2cc1C#N,inactive
24,c1ccc(CSc2nnc(-c3ccco3)n2Cc2ccccc2)cc1,3.55 µM (active)

row,Compound,Potency
1,COc1ccc(C2(C)ON(c3ccccc3C(F)(F)F)C2=O)cc1 (stereo not drawn),inactive
2,CCCn1nc(C(=O)NNC(=O)CCOc2ccccc2OCC)c2ccccc2c1=O,inactive
3,Cn1c(S(=O)(=O)O)nc2ccccc21,inactive
4,COC(=O)c1cccc(NC(=O)c2cccc(N3C(=O)CCC3=O)c2)c1,inactive
5,O=C(NC1CCCCC1)c1ccc(-c2ccc(Cl)cc2)o1,2.82 µM (active)
6,COc1ccc(-c2cc(C(=O)NCCCN3CCCC3=O)c3ccccc3n2)cc1OC,inactive
7,COc1ccccc1C(CNC(=O)c1cccc(S(=O)(=O)Nc2ccc(F)cc2)c1)N(C)C (stereo not drawn),inactive
8,Cc1cccc(NC(=S)NCCc2ccc(Cl)cc2)c1C,inactive
9,Cc1c(C(C)CCCO)oc(=O)c2c1Oc1c(C)c(C(C)C[C@@H](C)O)oc(=O)c1C2 (stereo partly drawn),inactive
10,O=C(Nc1ccncc1)c1c(F)cccc1F,inactive
11,COC(=O)Cc1[nH]n(-c2nc3ccccc3s2)c(=O)c1C(C)=Nc1ccc(OC)cc1,inactive
12,CCCN(CC1CC1)C(=S)NC(=O)c1ccccc1Br,inactive
13,COc1ccc(C)cc1NC(=O)CCCN1C(=O)NC(C)(C)C1=O,inactive
14,O=C(COC(=O)CCCSc1nc2ccccc2[nH]1)Nc1ccc(Oc2ccccc2)cc1,inactive
15,CCn1nnnc1SCC(=O)c1ccc(C)cc1C,3.55 µM (active)
16,O=C(/C=C/NCc1ccc(F)cc1)c1ccccc1,inactive
17,Cc1ccc(C)c(OCC(=O)NNC(=O)C2CCC2)c1,inactive
18,O=S(=O)(c1cccc(S(=O)(=O)N2CCC(n3nnc4ccccc43)CC2)c1)N1CCCCC1,inactive
19,CCN(C(=O)COC(=O)Cc1c(F)cccc1Cl)c1c(N)n(Cc2ccccc2)c(=O)[nH]c1=O,inactive
20,Cc1ccc(C(=O)c2c(NC(=O)c3ccccc3)sc(C)c2C)cc1,inactive
21,Cc1cc(F)ccc1S(=O)(=O)Nc1ccc(C(=O)N(C)Cc2ccco2)cc1,inactive
22,O=C(CNC(=O)c1ccccc1F)c1ccc(Br)cc1,1.26 µM (active)
23,CCCOC(=O)Nc1ccccc1C(N)=O,inactive
24,c1cnc(N2CCN(c3ccc4ccccc4n3)CC2)nc1,3.16 µM (active)

row,Compound,Potency
1,CCCc1cc(C(=O)Nc2ccc(Cl)cn2)cs1,0.447 µM (active)
2,Cc1ccc2[nH]cc(CCCN3C(=O)c4ccccc4C3=O)c2c1,inactive
3,CCOC(=O)c1sc(N)c(C#N)c1COC(=O)C1=COCCO1,inactive
4,COc1ccccc1C1=CC(=O)C[C@H](c2ccc(F)cc2)C1,inactive
5,CCOC(=O)/C(C#N)=C/c1ccc(N2CCN(Cc3ccccc3)CC2)cc1,inactive
6,CCOc1ccccc1/C=N/Nc1nc2ccccc2o1,inactive
7,O=C(COc1ccc(Cl)cc1)Nc1ccc2oc(=O)ccc2c1,inactive
8,Cc1ccc(C(=O)NNC(=O)c2ccc3c(c2)OCCO3)cc1,3.98 µM (active)
9,Cc1ccc(S(=O)(=O)N2CC(O)C[C@H]2C(=O)OCC(=O)Nc2ccc(N3CCOCC3)cc2)cc1C (stereo partly drawn),inactive
10,COc1ccc(C(=O)/C=C/c2ccc(OC3CSC3)cc2)cc1,inactive
11,COc1cccc(OCCOc2cccc(/C=N/n3cnnc3)c2)c1,2.82 µM (active)
12,O=C(CC1SC(N2CCCC2)=NC1=O)Nc1ccc(C(=O)NCCc2ccc(F)cc2)cc1 (stereo not drawn),inactive
13,CCC(=O)NC(=S)Nc1ccc(NC(=O)c2ccco2)c(Cl)c1,inactive
14,COC(=O)c1ccc(CSc2ccc(S(=O)(=O)N3CCCCC3)cn2)cc1,inactive
15,COC(=O)c1c(NC(C)=O)sc(C(=O)Nc2ccccc2OC)c1C,inactive
16,O=C(CSc1nc2ccccc2[nH]1)c1cccs1,2 µM (active)
17,CCOC(=O)c1c(C)[nH]c(C(=O)OCC(=O)c2ccc(OC)cc2OC)c1C,inactive
18,CC(C)Cn1c(N)c(C(=O)COC(=O)C2CCCN2C(=O)c2cccs2)c(=O)n(C)c1=O (stereo not drawn),inactive
19,COC(=O)Cc1ccc(OCC(=O)NC2CCCC2)cc1,inactive
20,NNC(=O)c1ccc(Cl)cc1Cl,inactive
21,O=C(NCCc1ccccn1)c1nc(Cn2cc([N+](=O)[O-])cn2)no1,inactive
22,CCCCSc1nc2ccccc2[nH]1,2 µM (active)
23,O=C(COc1nc2ccccc2nc1N1CCOCC1)NCC(F)(F)F,inactive
24,O=C(Nc1ccc(-c2csc(Nc3cccc(C(F)(F)F)c3)n2)cc1)c1cccc(C(F)(F)F)c1,inactive

row,Compound,Potency
1,CC(=O)c1ccc(NC(=O)c2ccc3c(Cl)c4c(nc3c2)CCCC4)cc1,inactive
2,O=C(Nc1ccccc1-c1nc2ccccc2[nH]c1=O)c1cccs1,inactive
3,CC(=O)Nc1ccc(/C=C/C(=O)c2ccccc2)cc1,3.98 µM (active)
4,CCOC(=O)c1c(NC(=S)NC(=O)/C=C/c2cccs2)sc(C)c1C,inactive
5,CC(C)C(=O)Nc1ccc(C(=O)NNC(=O)c2cccs2)cc1,inactive
6,Cn1nc(-c2ccccc2)c(-c2nc(-c3ccc(Cl)cc3)no2)c1Cl,inactive
7,C/C(=N\NC(=O)c1cccnc1)c1ccc(-c2ccccc2)cc1,inactive
8,CCOc1ccc2nc(C(=O)N3CCCC(C)C3)sc2c1 (stereo not drawn),1.78 µM (active)
9,NC(=O)c1cc2ccccc2o/c1=N/NC(=O)c1cccc(F)c1,inactive
10,O=C(Nc1cccnc1Cl)c1cc(-c2ccccc2O)on1,inactive
11,O=C(/C=C\c1cn(-c2ccccc2)nc1-c1cccs1)N1CCOCC1,inactive
12,Cc1ccc(OCC(=O)Nc2nnc(-c3ccco3)s2)cc1,inactive
13,O=C1c2ccccc2C(=O)N1CCC#Cc1ccc2cc(C3(O)CCCCC3)oc(=O)c2c1,inactive
14,COc1ccc(CNC(=O)COC(=O)c2ccc(C)c(S(=O)(=O)N3CCOCC3)c2)cc1OC,inactive
15,CCCn1c(N)c(C(=O)CSc2nnc3n2CCCCC3)c(=O)[nH]c1=O,inactive
16,CC(C)CN(C(=O)c1cccc(S(=O)(=O)N2CCCCC2)c1)C1CCS(=O)(=O)C1 (stereo not drawn),inactive
17,O=C(COC(=O)c1ccccc1)c1ccc2c(c1)OCCO2,0.631 µM (active)
18,CCOC(=O)c1ccc(NC(=S)Nc2cc(C)cc(C)n2)cc1,inactive
19,COc1cc(SC)ccc1C(=O)NCCOc1ccccc1Cl,3.98 µM (active)
20,O=C(C1Cc2ccccc2CN1C(=O)c1ccco1)N1CCN(c2ccccc2)CC1 (stereo not drawn),inactive
21,Nc1ccc(-n2nncc2-c2ccco2)cc1,inactive
22,CCN(CC(=O)Nc1ccc(C)c(S(=O)(=O)N(C)C)c1)Cc1ccccc1,inactive
